Measurements taken from ChEMBL document CHEMBL4808148, “HDAC6 screening dataset using tau-based substrate in an enzymatic assay yields selective inhibitors and activators” (2021).
Where “and” joins values, the source holds several entries; their conditions need not be identical. Equal values may be shown once. Screen size: about 5,600 compounds; about 390 (7%) showed an effect of 50% or more. What follows is part of a selection rich in strong results, with near analogues and random picks from the rest.

molecular target: T1, Protein deacetylase HDAC6 (Homo sapiens) (UniProt Q9UBN7); settings: at 10 µM
T1 sequence (whole entry): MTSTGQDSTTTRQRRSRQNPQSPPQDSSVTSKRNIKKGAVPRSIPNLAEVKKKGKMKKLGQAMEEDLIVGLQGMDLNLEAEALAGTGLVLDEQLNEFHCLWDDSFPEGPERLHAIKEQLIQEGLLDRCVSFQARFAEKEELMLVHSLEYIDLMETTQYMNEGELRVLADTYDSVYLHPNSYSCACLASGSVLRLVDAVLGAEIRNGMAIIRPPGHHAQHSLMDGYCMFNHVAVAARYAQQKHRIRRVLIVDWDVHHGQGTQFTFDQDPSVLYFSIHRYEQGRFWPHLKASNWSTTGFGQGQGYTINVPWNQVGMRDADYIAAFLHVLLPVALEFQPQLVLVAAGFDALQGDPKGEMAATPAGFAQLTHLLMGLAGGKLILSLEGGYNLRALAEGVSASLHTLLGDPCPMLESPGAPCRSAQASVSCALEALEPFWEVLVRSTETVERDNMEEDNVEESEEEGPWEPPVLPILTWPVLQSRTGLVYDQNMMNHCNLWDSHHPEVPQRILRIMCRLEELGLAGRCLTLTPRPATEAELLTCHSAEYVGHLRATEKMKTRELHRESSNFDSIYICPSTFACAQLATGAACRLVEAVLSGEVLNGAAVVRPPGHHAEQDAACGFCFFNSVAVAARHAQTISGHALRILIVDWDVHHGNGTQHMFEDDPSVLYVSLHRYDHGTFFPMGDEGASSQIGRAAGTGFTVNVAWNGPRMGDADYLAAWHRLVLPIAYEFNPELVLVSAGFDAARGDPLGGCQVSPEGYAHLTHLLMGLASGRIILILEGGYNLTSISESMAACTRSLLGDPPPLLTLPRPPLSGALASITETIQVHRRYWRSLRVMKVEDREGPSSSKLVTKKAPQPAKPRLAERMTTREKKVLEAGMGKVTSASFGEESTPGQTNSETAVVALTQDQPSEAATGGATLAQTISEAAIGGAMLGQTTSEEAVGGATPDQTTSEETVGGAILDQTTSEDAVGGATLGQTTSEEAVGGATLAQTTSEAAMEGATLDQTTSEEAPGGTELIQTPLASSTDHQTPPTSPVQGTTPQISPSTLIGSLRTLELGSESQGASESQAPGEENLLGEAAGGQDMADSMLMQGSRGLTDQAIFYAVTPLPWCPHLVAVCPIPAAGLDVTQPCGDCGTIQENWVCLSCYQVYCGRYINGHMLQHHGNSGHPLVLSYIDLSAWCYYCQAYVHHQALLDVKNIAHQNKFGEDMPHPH

Structure (SMILES)	inhibition
CCOC(=O)C1=C(N)Oc2ccc(Br)cc2[C@H]1[C@H](C#N)C(=O)OCC	52.9%
Oc1ccccc1	7.92%
NCCCC[C@H](N)C(=O)O	-8.14%
NC(=O)c1nc(Nc2ccccc2)sc1NC(=O)C1CCCCC1	11.1%
CN(C)CCN1C(=O)c2cccc3cc(NC(N)=O)cc(c23)C1=O	-8.72%
CCOC(=O)[C@@](C)(N)Cc1ccc(O)c(O)c1	35%
O=c1cc(-c2ccc(O)c(O)c2)oc2cc(O)cc(O)c12	100%
CN(C)CCOc1ccc(/C(=C(/CCCl)c2ccccc2)c2ccccc2)cc1	33.5%
OCCN1CCN(CCCN2c3ccccc3Sc3ccc(C(F)(F)F)cc32)CC1	86.6%
COc1cc2c(Oc3ccc4[nH]c(C)cc4c3F)ccnc2cc1OCC1(N)CC1	54.9%
CCN(CC)CCCCC(NC(=O)c1ccc([N+](=O)[O-])cc1)c1ccccc1 (stereo not given)	-1.83%
Cc1nc(-c2cccnc2)sc1C(=O)Nc1ccccc1-c1cn2c(CN3CCOCC3)csc2n1	11.9%
CSc1ccccc1OCC(O)CNC(C)C (stereo not given)	8.76%
CC(C)Nc1nc2cc(Cl)c(Cl)cc2n1[C@H]1O[C@@H](CO)[C@H](O)[C@@H]1O	82.2%
COc1ccc2nc3c(c(N)c2c1)CCCC3	14.7%
C[C@@H]1C(=O)O[C@H]2CC34[C@H]5C[C@@H](C(C)(C)C)C36[C@@H](OC(=O)[C@@H]6O)O[C@@]4(C(=O)O5)[C@]21O (stereo not given in full)	26.8%
O=C(Nc1ccc(S(=O)(=O)C(F)(F)F)cc1)C1=CCN(c2ncccc2C(F)(F)F)CC1	8.48%
CC12CCC(=O)C=C1CCC1C2[C@@H](O)CC2(C)C1CC[C@]2(O)C(=O)COP(=O)(O)O (stereo not given in full)	2.87%
O=C1c2cc(Cl)ccc2OC2CCON12 (stereo not given)	8.29%
O=C(O)[C@@H](c1ccc(OCc2ccc3ccccc3n2)cc1)C1CCCC1	93.6%
N[C@@H]1CCN(c2cccnc2)C1	18.5%
CN1CCN(c2cccc3[nH]c(=O)oc23)CC1	26.1%
CC(=O)[C@]1(N)Cc2c(O)c3c(c(O)c2[C@@H](O[C@H]2C[C@H](O)[C@H](O)CO2)C1)C(=O)c1ccccc1C3=O	18.4%
CC(C)[C@@H]1C(=O)N(S(C)(=O)=O)[C@@H]2CCN(C(=O)/C=C/CN3CCCCC3)[C@H]21	-9.25%

Structure (SMILES)	inhibition
Cc1ccc(NC2=NCCN2)c(Cl)c1	7.22%
C[C@H](N)C(=O)NCC(=O)N[C@H]1CSSC[C@@H](C(=O)O)NC(=O)[C@H](CO)NC(=O)[C@H]([C@@H](C)O)NC(=O)[C@H](Cc2ccccc2)NC(=O)[C@H]([C@@H](C)O)NC(=O)[C@H](CCCCN)NC(=O)[C@H](Cc2c[nH]c3ccccc23)NC(=O)[C@H](Cc2ccccc2)NC(=O)[C@H](Cc2ccccc2)NC(=O)[C@H](CC(N)=O)NC(=O)[C@H](CCCCN)NC1=O	15.2%
CC(CNC1CCCCC1)OC(=O)c1ccccc1 (stereo not given)	34.8%
O=C(O)CNC(=O)c1ccccc1I	36.6%
CC(=O)Nc1ccc(C(=O)NC(C)(C)C)cc1	9.15%
O=C1CC(=O)c2c(Cl)c(Cl)c(Cl)c(Cl)c21	-2.09%
CCCCCCCCCCCCCCCCCC(=O)OC[C@@H](O)[C@H]1OC[C@H](O)[C@H]1O	1.06%
CC(C)COC(=O)c1ccc(N)cc1	82.8%
CC(CC(c1ccccc1)c1ccccc1)NC(C)(C)C (stereo not given)	13.9%
O=C(Nc1ncc(SCCN2CCCC2)s1)[C@]1(c2ccc(S(=O)(=O)C3CC3)cc2)C[C@H]1C1CCCCC1	-4.35%
COc1ccc(NS(=O)(=O)c2ccc(/N=N/c3ccc(O)c(C(=O)O)c3)cc2)nn1	35.8%
Brc1cc2c(cc1[C@@H]1Nc3ccccc3[C@@H]3C=CC[C@@H]31)OCO2.Brc1cc2c(cc1[C@H]1Nc3ccccc3[C@H]3C=CC[C@H]31)OCO2	2.38%
c1cc(Nc2cc(C3CC3)n[nH]2)nc(Nc2ccc3[nH]cnc3c2)n1	77.3%
Cc1cccc(NC(=O)N[C@@H]2N=C(c3ccccc3)c3ccccc3N(C)C2=O)c1	10.7%
c1ccc(OCc2ccc(CCCN3CCOCC3)cc2)cc1	45%
CC(C(=O)O)c1ccc2c(c1)Cc1ccccc1-2 (stereo not given)	63.7%
CNc1ccc([N+](=O)[O-])cc1-n1cnc(-c2ccc(C(F)(F)F)cc2)c1	-2.07%
CCOC(=O)Nc1nc2ccccc2[nH]1	34.2%
O=C(Nc1cc(-c2ccccc2)nn1-c1ccccc1)c1ccc([N+](=O)[O-])cc1	23%
CC(C)(C)C(=O)OCC(=O)[C@H]1CC[C@H]2[C@@H]3CCC4=CC(=O)CC[C@]4(C)[C@H]3CC[C@]12C	23.8%
c1ccc(CNc2ncnc3[nH]cnc23)cc1	3.46%
CCc1oc2ccccc2c1C(=O)c1ccc(OCC(=O)O)cc1	-6.7%
CC(=O)O[C@]1(C(C)=O)CC[C@H]2[C@@H]3C=CC4=CC(=O)CC[C@]4(C)[C@H]3CC[C@@]21C	31.5%
COc1ccc(N2CCOCC2)c2sc(NC(=O)N3CCC(C)(O)CC3)nc12	2.18%

Structure (SMILES)	inhibition
O=C(Nc1ccccc1C(=O)Nc1ccc(CCO)cc1)c1ccc([N+](=O)[O-])cc1	78.3%
O=C(NCCN1CCC2(CC1)C(=O)NCN2c1cccc(F)c1)c1ccc(F)c(F)c1	7.38%
CCc1c(C(=O)C(N)=O)c2c(OCC(=O)O)cccc2n1Cc1ccccc1	20%
O=C(NCc1cccc(O)c1)Nc1nc(-c2ccncc2)cs1	3.24% and 13.9%
Fc1ccccc1CNCc1ccc(-c2ccnc3[nH]ccc23)cc1	44.7%
Cc1ccc([N+](=O)[O-])cc1O	25.1%
O=C(O)c1ccccc1NCCc1ccccc1	42.4%
COc1cc(O)c(C(=O)c2ccccc2)cc1S(=O)(=O)O	-4.32%
C#CC[C@H](c1nc2cc(Cl)ccc2c(=O)n1Nc1ccccc1)N(CCCN)C(=O)c1cccc(Cl)c1F	11.7%
O=C1N=C(N2CCOCC2)CN1c1ccc(Cl)cc1	8.65%
COC(=O)C[C@@](O)(CCC(C)(C)O)C(=O)O[C@@H]1C(OC)=C[C@]23CCCN2CCc2cc4c(cc2[C@@H]13)OCO4	-1.89%
CC1=C[C@H](O)CC(C)(C)[C@H]1/C=C/C(C)=C/C=C/C(C)=C/C=C/C=C(C)/C=C/C=C(C)/C=C/C1=C(C)C[C@@H](O)CC1(C)C	5.04%
COc1cccc2c1C(=O)c1c(O)c3c(c(O)c1C2=O)C[C@@](O)(C(=O)CO)C[C@@H]3O[C@H]1C[C@H](N2CCO[C@H](OC)C2)[C@H](O)[C@H](C)O1	43.2%
N=C(NCCC[C@H](N)C(=O)O)N[N+](=O)[O-]	104%
Cn1cc(C(=O)c2cccc3ccccc23)cc1C(=O)O	25%
COc1ccc(C(=O)Nc2c(Cl)cncc2Cl)cc1OC1CCCC1	8.11%
C[C@@H]([C@H](O)c1ccccc1)N(C)C	-0.94%
CCOC(=O)Nc1ccc2c(c1)N(C(=O)CCN(CC)CC)c1ccccc1S2	14.5%
COc1cccc(CN2C[Si](C)(C)O[Si](C)(C)C2)c1	9.47%
CC(=O)OC[C@H]1O[C@@](COC(C)=O)(O[C@H]2O[C@H](COC(C)=O)[C@@H](OC(C)=O)[C@H](OC(C)=O)[C@H]2OC(C)=O)[C@@H](OC(C)=O)[C@@H]1OC(C)=O	102%
CCc1c2c(nc3ccc(OC(=O)N4CCC(N5CCCCC5)CC4)cc13)-c1cc3c(c(=O)n1C2)COC(=O)[C@]3(O)CC	-2.26%
CCNC1=Nc2ccc(Cl)cc2C(C)(c2ccccc2)O1 (stereo not given)	3.39%
CO[C@H]1/C=C\C=C(/C)C(=O)NC2=CC(=O)C(NCCN(C)C)=C(C[C@@H](C)C[C@H](OC)[C@H](O)[C@@H](C)/C=C(\C)[C@@H]1OC(N)=O)C2=O	6.6%
CCn1c(O)nnc1-c1ccc(Cl)cc1	4.14%

Structure (SMILES)	inhibition
O=C([O-])[C@H]1O[C@H](O)[C@H](O)[C@@H](O)[C@@H]1O.[Na+]	1.38%
Nc1c(CC(=O)O)cccc1C(=O)c1ccc(Br)cc1	69.8%
C=C1C[C@@]2(O)O[C@@]3(C[C@H]2C(C)C)[C@@H](C)CC[C@@H]13	20.2%
O=C(Nc1ccncc1)C(=O)c1cn(Cc2ccc(Cl)cc2)c2ccccc12	11.2%
c1ccc(C2(c3ccccc3)CC2=C2NCCN2)cc1	17%
CCOC(=O)C1=C(N)Oc2ccc(Br)cc2C1C(C#N)C(=O)OCC (stereo not given)	27.8%
CC(=O)O[C@@H]1CC[C@@]2(C)[C@@H](CC[C@]3(C)[C@@H]2C(=O)C=C2[C@@H]4[C@@H](C)[C@H](C)CC[C@]4(C)CC[C@]23C)[C@@]1(C)C(=O)O	-8.47%
O=C(CCCl)NCCc1ccccc1	11.9%
COC(=O)[C@H](CC(C)C)NC(=O)[C@H](N)CC(C)C	10.2%
C/C(=C(/CCOC(=O)C(C)C)SS/C(CCOC(=O)C(C)C)=C(\C)N(C=O)Cc1cnc(C)nc1N)N(C=O)Cc1cnc(C)nc1N	9.58%
C=C1C(=O)O[C@@H]2[C@H]3C(C)=CC[C@@]34O[C@@]4(C)CC[C@@H]12	51%
O=C(COc1cccc2c(=O)[nH]ccc12)c1ccccc1	65.9%
COc1cc(OCc2cccc(-c3ccccc3)c2C)cc(OC)c1CN1CCCC[C@H]1C(=O)O	64.2%
C[C@]12CC[C@@H]3c4ccc(O)cc4CC[C@H]3[C@@H]1[C@@H](O)[C@@H](O)[C@@H]2O	5.04%
O=C(/C=C/c1cccc(F)c1)NC1CC1	52.8%
CC(C)Oc1ccc(-c2cnc3c(-c4ccnc5ccccc45)cnn3c2)cc1	-2.96%
CCCCN(CCCC)C(=O)CN1C[C@H](c2ccc3c(c2)OCO3)[C@@H](C(=O)O)[C@@H]1c1ccc(OC)cc1	34.1%
Cc1cc(/C=C2\SC(=O)N(c3ccccc3)C2=O)c(C)n1-c1cccnc1	96.7%
CCC1=C[C@@H]2CN3CCc4c([nH]c5ccccc45)[C@@](C(=O)OC)(C2)[C@@H]13	2.61%
c1cc(-c2cnn3cc(-c4ccc(OCCN5CCCCC5)cc4)cnc23)ccn1	69.7%
CS(=O)(=O)c1ccc(Cn2c3c(c4cc(F)cc(F)c42)CCCC3CC(=O)O)cc1 (stereo not given)	-7.09%
O=C1C=Cc2cc(Br)ccc2C1=O	48.5%
CN(C)[C@@H](CCOc1cccc2ccccc12)c1ccccc1	53%
